# From the supplement of paper PMC6555819
# Columns and labels:
# Test in all cases: PBM binding z-score (relative to random genomic background probes); higher = stronger binding; sequences stand for … in GC…GCGATTGACAGCGTAGAATGAAGG
# [1] = test system: RARb homodimer (NR concentration 270 nM)
# In short: (§1)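 Scanned fluorescence from custom Agilent 4×180K protein-binding microarrays was regression-normalized. Binding z-scores use random background probes as reference. Ligand-free nuclear receptor dimers were incubated on the arrays for 1 h and detected with antibodies against each partner (one per run).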
# [2] = test system: RARg homodimer (NR concentration 270 nM)
# In short: as §1
# [3] = test system: RXRa DBDmut IVT, anti-RXR (DBD mutation: RXRa K156A/R161A, NR concentration 90 nM)
# In short: as §1
# [4] = test system: RXRa homodimer (NR concentration 180 nM)
# In short: as §1
# [5] = test system: THRa:RXRa (NR concentration 90 nM, RXRa partner concentration 90 nM)
# In short: as §1
# [6] = test system: THRa homodimer (NR concentration 90 nM)
# In short: as §1
# [7] = test system: VDR homodimer (NR concentration 270 nM)
# In short: as §1
# [8] = test system: VDR:RXRa (NR concentration 270 nM, RXRa partner concentration 90 nM)
# In short: as §1
Sequence,PBM binding z-score [1],PBM binding z-score [2],PBM binding z-score [3],PBM binding z-score [4],PBM binding z-score [5],PBM binding z-score [6],PBM binding z-score [7],PBM binding z-score [8]
GCTGCTAGGTCAACTGATGGTGAGCTAAAGCTCG,3.06,5.32,1.5,2.69,2.86,0.689,-0.42,
AGCGAAAGGTCGAAGGTGAGTATACCCACCCGAA,2.44,4.05,0.876,5.09,2.04,-0.329,0.312,2.8
TAGCCTAGGTCATTCAGGGGGCAGTATAGAAAGC,4.09,5.84,2.37,4.33,3.8,2.11,3.36,4.82
